Measured values published in PubChem BioAssay.
Records with an inconclusive call do not appear. Activity calls are given as the source filed them.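 Rule for the calls, unless noted: active = viability at or below 27.92% in each of two runs, the all-compound median minus 4 SD; inconclusive = no clear call, values can overlap the other calls; inactive = the rest.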

Columns and labels:
[1] = reducers of endogenous Her2 protein level, primary screen, SKBR3 breast tumor cells, AlphaScreen, ATP viability (AID 461;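 active = Her2 level under about 52% in both replicate screens, with viability over 70% of control, limit read from the data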;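 for Her2 level: lower value means less Her2 protein in the cells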;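 for viability: percent of carrier control wells set as 100% viability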); conditions: 18-24 h, measured here: SKBR3 viability, ATP luminescence, at 10 µM
[2] = target: Receptor tyrosine-protein kinase erbB-2 (Homo sapiens) (UniProt P04626); experiment: as above; conditions: 18-24 h, at 10 µM, stronger effect = lower value
[3] = SK-BR-3 cell growth inhibitors, pilot screen, 24 h, human (AID 572;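 active = viability at or below 10% of carrier control in both of two separate runs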;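 note: compound exposure lasted between 18 and 24 h rather than exactly 24 h; 100% = carrier-treated control wells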); conditions: SK-BR-3 viability, CellTiter-Glo luminescence, at 10 µM, stronger effect = lower value
[4] = HUVEC growth inhibition – cell-based, human, primary screen (AID 575;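 active = viability at or below 30% in both replicate assays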;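 note: 100% = median of untreated cell wells with 0.1% DMSO on each plate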); conditions: HUVEC proliferation, CellTiter-Glo luminescence, 72 h; at 10 µM; stronger effect = lower value
[5] = growth inhibitors of H69AR lung tumor, primary screen, human, duplicate replicates (AID 580;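 active = viability at or under a set limit in both replicates, limit being median viability minus 3 SD, cut at about 48% in these data, passing the limit was not always enough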;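 note: 100% = mean luminescence of untreated wells and 0% = no signal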); conditions: H69AR lung tumor cells viability, ATP luminescence, 72 h; at 10 µM; stronger effect = lower value
[6] = reversal of MRP1-mediated doxorubicin resistance, pilot screen, H69AR cells, doxorubicin co-treatment (AID 601;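 active = viability loss from added drug above about 55%, and viability with drug at most 40%, in both replicates, limit read from the data, passing the limit was not always enough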); conditions: CellTiter-Glo, 72 h, at 10 µM; for differential viability (reversal): stronger effect = higher value
[7] = 384-well plate pilot, post-Golgi transport modulator project, inhibition of yeast transport mutant growth (AID 636; in the data active = inhibition above about 31%); conditions: absorbance 615 nm, about 18 h, stronger effect = higher value
[8] = growth suppression of yeast trafficking mutant, preliminary HTS, modulators of trafficking downstream of Golgi apparatus project, 1536-format plate, OD 615 nm (AID 637; in the data active = inhibition above about 30%); conditions: yeast transport mutant growth, absorbance 615 nm, 18 h; stronger effect = higher value
[9] = OD615 S. cerevisiae growth inhibition, permissive medium, pilot counter-assay, permissive growth control for S. cerevisiae lifespan shortening project (AID 705;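 active = growth inhibition above 25% in both replicates, a cutoff set 3 SD above the mean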); conditions: OD615, 24 h, at 10 µM, stronger effect = higher value
[10] = Restrictive medium S. cerevisiae growth inhibition, OD615, pilot screen of yeast lifespan reduction project, restrictive growth control (AID 706;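 active = growth inhibition above a set limit, 3 SD over mean compound inhibition, in both replicates, cut at about 43% in these data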;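 note: modified DeaD lifespan yeast strain shifted to restrictive glucose medium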); conditions: OD615, 48 h, at 10 µM, stronger effect = higher value
[11] = viability gain of MRP-1-high H69AR cells under doxorubicin, pilot screen, MRP-1 activator project, CellTiter-Glo, duplicate (AID 807;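 active = viability increase at or above a cutoff of the median across tested compounds plus 3 SD, cut at about 8.5% in these data, passing the limit was not always enough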;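 note: compound pretreatment 18-22 h then 72 h combined with doxorubicin; 0% = doxorubicin alone and 100% = vehicle without doxorubicin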); conditions: H69AR viability with doxorubicin, CellTiter-Glo luminescence; at 10 µM; stronger effect = higher value
[12] = growth suppression of beta-catenin knockout HCT116, pilot screen, human colon tumor cells (AID 823;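 active = cell viability at or below a set limit in both duplicate runs, the limit being the all-compound median minus 4 SD, cut at about 23% in these data, passing the limit was not always enough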;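 note: 0% = wells killed by 20 µM Hyamine and 100% = untreated DMSO cell wells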); conditions: CellTiter-Glo, 60 h, at 10 µM, stronger effect = lower value
[13] = growth suppression of PTEN-deleted HCT116, pilot screen, cell-based, HCT116 clonal line, CellTiter-Glo (AID 824); conditions: 60 h, at 10 µM, stronger effect = lower value;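 note: 0% = 20 µM Hyamine control and 100% = vehicle cell control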
[14] = inhibitors of the yeast RAM network, pilot screen, dse1pr::URA3 reporter, 5-FOA selection (AID 869;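 active = inhibition over a set limit, the all-compound mean plus 3 SD, in both replicate runs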;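 note: 0% = DMSO wells with no growth and 100% = 10 µM 1-NA-PP1 with full growth; RAM network block rescues cells from 5-FOA so hits raise OD615 growth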); conditions: S. cerevisiae dse1pr::URA3 5-FOA growth, OD615, 2 d; at 10 µM; stronger effect = higher value; strain carries analog-sensitive mutant Cbk1 kinase
[15] = RAM signaling pathway blockade in yeast – S. cerevisiae, Pdr1DBD-CYC8 efflux-inhibited sensitized strain, primary screen (AID 1298;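 active = RAM network inhibition above 8.4% in each of two replicates, 3 SD over the compound average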;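 note: 0% = DMSO untreated cells without growth and 100% = 10 µM 1-NA-PP1 full growth; higher means more yeast growth rescued from 5-FOA killing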); conditions: S. cerevisiae cbk1-as DSE1-URA3 strain, 5-FOA growth OD615, 2 d; at 50 µM; stronger effect = higher value
[16] = H69AR cells + 2 uM doxorubicin, measured here: viability with 2 uM doxorubicin, stronger effect = lower value
[17] = H69AR cells, compound alone cytotoxicity

Sequence of Receptor tyrosine-protein kinase erbB-2 (Homo sapiens) (P04626 whole entry, looked up): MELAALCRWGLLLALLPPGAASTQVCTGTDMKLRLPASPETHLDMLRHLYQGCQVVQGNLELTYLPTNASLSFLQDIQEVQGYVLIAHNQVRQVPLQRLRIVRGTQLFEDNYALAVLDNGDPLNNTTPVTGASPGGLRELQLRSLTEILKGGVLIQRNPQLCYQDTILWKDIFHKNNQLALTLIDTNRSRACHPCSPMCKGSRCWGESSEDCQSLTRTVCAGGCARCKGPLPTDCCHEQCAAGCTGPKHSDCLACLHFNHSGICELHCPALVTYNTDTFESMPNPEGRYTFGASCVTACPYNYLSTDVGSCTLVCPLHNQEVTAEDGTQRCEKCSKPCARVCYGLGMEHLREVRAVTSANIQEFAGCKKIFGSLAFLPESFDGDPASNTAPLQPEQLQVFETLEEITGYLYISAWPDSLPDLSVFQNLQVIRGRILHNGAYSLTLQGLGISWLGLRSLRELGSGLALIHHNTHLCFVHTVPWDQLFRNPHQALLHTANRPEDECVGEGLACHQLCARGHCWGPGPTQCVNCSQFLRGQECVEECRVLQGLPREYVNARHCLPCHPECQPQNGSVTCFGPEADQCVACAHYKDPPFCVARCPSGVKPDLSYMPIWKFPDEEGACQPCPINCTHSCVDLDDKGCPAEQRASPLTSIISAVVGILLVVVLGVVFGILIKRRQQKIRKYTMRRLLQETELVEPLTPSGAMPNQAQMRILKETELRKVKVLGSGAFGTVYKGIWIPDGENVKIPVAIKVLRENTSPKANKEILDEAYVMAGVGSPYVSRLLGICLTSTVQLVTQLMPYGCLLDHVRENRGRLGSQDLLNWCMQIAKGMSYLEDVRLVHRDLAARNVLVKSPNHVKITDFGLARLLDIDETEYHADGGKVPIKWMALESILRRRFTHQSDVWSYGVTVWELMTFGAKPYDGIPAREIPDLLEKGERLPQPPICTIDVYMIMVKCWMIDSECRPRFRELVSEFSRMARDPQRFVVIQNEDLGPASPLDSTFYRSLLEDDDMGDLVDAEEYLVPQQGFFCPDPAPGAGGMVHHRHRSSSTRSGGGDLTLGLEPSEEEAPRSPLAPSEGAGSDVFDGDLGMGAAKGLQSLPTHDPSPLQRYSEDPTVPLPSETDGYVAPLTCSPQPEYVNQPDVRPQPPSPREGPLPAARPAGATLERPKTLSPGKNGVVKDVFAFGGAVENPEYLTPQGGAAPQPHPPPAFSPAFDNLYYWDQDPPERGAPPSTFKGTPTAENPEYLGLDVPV

CC(C)c1nnc(NC(=O)C2CCCCC2)s1
99.5%: viability [6, 17]
98.5%: viability [1]
inactive: Her2 level [2] 97% | viability [3] 98.5% | viability [4] 96.5% | viability [5] 99.5% | differential viability (reversal) ([6]; H69AR cells + 2 uM doxorubicin) 5.75% | inhibition [7] -4.13% | inhibition [8] 0.83% | growth inhibition [9] -3.55% | growth inhibition [10] 0.755% | viability increase [11] -0.65% | viability [12] 99.7% | viability [13] 97.1% | inhibition [14] -0.59% | RAM network inhibition [15] -2.03%
93.8%: viability [6, 16]

Cn1c(=O)[nH]c(=O)c2c1nc(N1CCCCC1)n2CCSc1ncccn1
88.8%: viability [6, 17]
101%: viability [1]
92.5%: viability [6, 16]
inactive: Her2 level [2] 89.5% | viability [3] 101% | viability [4] 102% | viability [5] 88.8% | differential viability (reversal) ([6]; H69AR cells + 2 uM doxorubicin) -3.65% | inhibition [7] -3.2% | inhibition [8] 0.83% | growth inhibition [9] 1.54% | growth inhibition [10] -4.51% | viability increase [11] 1.1% | viability [12] 101% | viability [13] 103% | inhibition [14] 2.44% | RAM network inhibition [15] -0.42%

CCC(C)NC(=O)C1c2cc(OC)c(OC)cc2C(=O)N(C)C1c1ccc(OC)cc1 (configuration not stated)
97.6%: viability [6, 16]
inactive: Her2 level [2] 90% | viability [3] 96% | viability [4] 108% | viability [5] 108% | differential viability (reversal) ([6]; H69AR cells + 2 uM doxorubicin) 10.2% | inhibition [7] -8.77% | inhibition [8] -10.2% | growth inhibition [9] -5.75% | growth inhibition [10] -9.85% | viability increase [11] -1.38% | viability [12] 96% | viability [13] 95.3% | inhibition [14] 0.92% | RAM network inhibition [15] 0.81%
96%: viability [1]
108%: viability [6, 17]

CCCNC(=O)C1CCN(S(=O)(=O)c2ccc3nc4c(c(C(=O)O)c3c2)CCCCC4)CC1
96.6%: viability [6, 16]
99%: viability [1]
inactive: Her2 level [2] 92% | viability [3] 99% | viability [4] 105% | viability [5] 98.7% | differential viability (reversal) ([6]; H69AR cells + 2 uM doxorubicin) 2.09% | inhibition [7] -1.87% | inhibition [8] 8.36% | growth inhibition [9] 2.08% | growth inhibition [10] -0.39% | viability increase [11] 1.14% | viability [12] 108% | viability [13] 103% | inhibition [14] 2.09% | RAM network inhibition [15] 7.93%
98.7%: viability [6, 17]

CCOc1ccccc1NC(=O)CSc1nnc(Cc2cccn2C)n1-c1ccc(F)cc1
92.5%: viability [1]
79.9%: viability [6, 17]
inactive: Her2 level [2] 78.5% | viability [3] 92.5% | viability [4] 97.4% | viability [5] 79.9% | differential viability (reversal) ([6]; H69AR cells + 2 uM doxorubicin) 1.24% | inhibition [7] -1.28% | inhibition [8] -1.17% | growth inhibition [9] 5.28% | growth inhibition [10] 7.75% | viability increase [11] -5.25% | viability [12] 75.5% | viability [13] 78.2% | inhibition [14] 1.11% | RAM network inhibition [15] 4.07%
78.6%: viability [6, 16]

O=C1CCCc2c1cc(C(=O)NCCCN1CCOCC1)c(=O)n2-c1ccc(Cl)cc1
93.1%: viability [6, 17]
82.5%: viability [6, 16]
97%: viability [1]
inactive: Her2 level [2] 95.5% | viability [3] 97% | viability [4] 89.9% | viability [5] 93.1% | differential viability (reversal) ([6]; H69AR cells + 2 uM doxorubicin) 10.6% | inhibition [7] -5.07% | inhibition [8] 0.83% | growth inhibition [9] -14.6% | growth inhibition [10] -19.1% | viability increase [11] -2.29% | viability [12] 100% | viability [13] 104% | inhibition [14] 1.44% | RAM network inhibition [15] 2%
